# About 83,000 compounds went through this panel and 20% of them were active in at least one assay; those are over-represented in the sample as a whole.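 Interpretation: 100, growth as untreated; towards 0, rising growth inhibition; 0, no net growth; 0 to -100, cell death. Compounds scoring below 10 were considered active.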 Activity calls are given as the source filed them.
# Tested on: NCI-H322M lung
# Assay: NCI-60 one-dose screen, 48 h (100 = growth as untreated, 0 = no growth, -100 = all killed)
# Conditions: 10 µM unless noted
row,Structure (SMILES),growth
1,CC1=NCC2NC(=O)NC(C)=C12 (configuration not stated),94.7% (inactive)
2,COc1ccc(CCN2C(=O)CCSC2=S)cc1OC,101% (inactive)
3,CCOC(=O)c1sc(-c2ccc(OS(=O)(=O)c3ccccc3[N+](=O)[O-])c(C=O)c2)nc1C,58.4% (inactive)
4,Cc1cccc(NC(=O)c2sc3nc4c(cc3c2N)CCCC4)c1C,42.4% (inactive)
5,COc1cc(C(=O)NN=C2c3ccccc3-c3ccccc32)cc(OC)c1OC,54% (inactive)
6,Nc1ccc(-n2c(=O)oc3ccc(Cl)cc3c2=O)c(Cl)c1,-2.46% (active)
7,O=C(Nc1ccc(-c2nc3cc4ccccc4cc3[nH]2)cc1)c1cccc(Br)c1,41.3% (inactive)
8,CCOC(=O)CSc1c(-c2ccccc2)c2cc(Cl)ccc2[nH]c1=O,94.9% (inactive)
9,O=C(NCc1ccco1)C1CN(c2ccc(Cl)cc2)N(c2ccc(Cl)cc2)C1=O (configuration not stated),68.2% (inactive)
10,O=C(Nc1ncc(Cc2cccc(C(F)(F)F)c2)s1)C1COc2ccccc2O1 (configuration not stated),91.2% (inactive)
11,COc1ccc(-n2c(C(O)c3ccccc3)nn(CN3CCOCC3)c2=S)cc1 (configuration not stated),104% (inactive)
12,Fc1ccc(Oc2ccc(Nc3ncnc4onc(-c5ccccc5)c34)cc2)cc1,87.9% (inactive)
13,Cc1ccc(N=NC2C(=O)N(c3ccc(Cl)cc3)N(c3ccc(Cl)cc3)C2=O)cc1,97.4% (inactive)
14,Nc1nc(Nc2cccc(F)c2)nc2ccccc12,47.2% (inactive)
15,O=C(Nc1ccc(Br)cc1F)c1cc(F)ccc1O,10.4% (inactive)
16,Nc1ccc(C2c3ccccc3Oc3ccccc32)cc1,99.8% (inactive)
17,COc1ccc(/C=C/C(=O)c2ccc3cc(OC)c(OC)cc3c2)cc1OC,56% (inactive)
18,CN(C)c1ccc(N=Cc2ccc(N3CCOCC3)cc2)cc1,106% (inactive)
19,CC(=O)c1ccc(NC(=O)Nc2ccc(S(=O)(=O)Nc3ccc(Cl)nn3)cc2)cc1,95.8% (inactive)
20,CCC(C)(C)C(=O)O[C@H]1C[C@@H](C)C=C2C=C[C@H](C)[C@H](CC[C@@H]3CC=CC(=O)O3)[C@H]21,103% (inactive)
21,COC(=O)[C@H]1CCCN1C(=O)[C@H]1CCCN1C(=O)[C@H](Cc1c[nH]c2ccccc12)NC(=S)Nc1cc(C(F)(F)F)cc(C(F)(F)F)c1,78.4% (inactive)
22,NCCOc1ncccc1/C=C1\c2ccccc2-c2ccc([N+](=O)[O-])cc21,-23.4% (active)
23,CC(C)C[C@H](C(=O)N[C@H](C(N)=O)C(C)C)N1CC=CCN(OCc2ccccc2)S1(=O)=O,105% [2.5 µM] (inactive)
24,COc1ccc(N)c(-c2cc3c(c4c2[nH]c2ccc(OC)cc24)CCCC3)c1,71.5% (inactive)
25,COc1ccc(-c2nc(-c3ccccn3)c(-c3ccccn3)n2CC(C)C)cc1OC1CCCC1,9.32% (active)

# Tested on: HOP-62 NSCLC
# Assay: as above
# Conditions: 10 µM unless noted
row,Structure (SMILES),growth
1,O=C1NC(=O)C(=Cc2cn(Cc3cn(Cc4ccc(Cl)cc4Cl)nn3)c3ccccc23)C(=O)N1,94.3% (inactive)
2,CN1CCN(Cc2ccc(C(=O)Nc3cncc(C#Cc4cnc(N)c5ccccc45)c3)cc2C(F)(F)F)CC1,-48.4% (active)
3,COc1ccc(C2C3=C(COC3=O)N(CCO)c3cc4c(cc32)OCCO4)cc1 (configuration not stated),80.4% (inactive)
4,O=C(Nc1ccc(I)cc1F)c1cc(Cl)ccc1O,2.14% (active)
5,NCCOc1ccccc1/C=C1\c2ccccc2-c2ccc([N+](=O)[O-])cc21,-71.1% (active)
6,O=c1oc2ccc(I)cc2c(=O)n1-c1ccc(Cl)cc1F,-3.85% (active)
7,COc1cc(/C=C2\CN(C)C/C(=C\c3cc(CN4CCOCC4)c(O)c(OC)c3)C2=O)cc(CN2CCOCC2)c1O,68.9% (inactive)
8,CCOC(=O)c1sc(-c2ccc(OS(=O)(=O)C[C@]34CCC(CC3=O)C4(C)C)c(C=O)c2)nc1C,8.26% (active)
9,COc1ccc(/C=C2/SC(=O)N(CC(=O)N3CCN(c4cc5c(cc4F)c(=O)c(C(=O)O)cn5C4CC4)CC3)C2=O)cc1,97.6% (inactive)
10,COc1ccc(C)c2sc(N(Cc3cccnc3)C(=O)c3ccc(C#N)cc3)nc12,7.67% (active)
11,CC(=O)c1ccc(Nc2nc(NCCO)nc(Nc3ccc(Cl)cc3)n2)cc1,100% (inactive)
12,O=c1c2cc(F)cc(Cl)c2sc2c(Cl)nc3ccccc3c12,89.4% (inactive)
13,O=Cc1cc2ccccc2nc1Nc1nccs1,62.2% (inactive)
14,CC1=NCC2NC(=O)NC(C)=C12 (configuration not stated),97.9% (inactive)
15,COc1ccc(CCN2C(=O)CCSC2=S)cc1OC,97.5% (inactive)
16,CCOC(=O)c1sc(-c2ccc(OS(=O)(=O)c3ccccc3[N+](=O)[O-])c(C=O)c2)nc1C,117% (inactive)
17,Cc1cccc(NC(=O)c2sc3nc4c(cc3c2N)CCCC4)c1C,26.4% (inactive)
18,COc1cc(C(=O)NN=C2c3ccccc3-c3ccccc32)cc(OC)c1OC,36.6% (inactive)
19,Nc1ccc(-n2c(=O)oc3ccc(Cl)cc3c2=O)c(Cl)c1,-6.88% (active)

row,Structure (SMILES),growth
1,O=C(Nc1ccc(-c2nc3cc4ccccc4cc3[nH]2)cc1)c1cccc(Br)c1,49.9% (inactive)
2,CCOC(=O)CSc1c(-c2ccccc2)c2cc(Cl)ccc2[nH]c1=O,94.5% (inactive)
3,O=C(NCc1ccco1)C1CN(c2ccc(Cl)cc2)N(c2ccc(Cl)cc2)C1=O (configuration not stated),48.6% (inactive)
4,O=C(Nc1ncc(Cc2cccc(C(F)(F)F)c2)s1)C1COc2ccccc2O1 (configuration not stated),92.1% (inactive)
5,Fc1ccc(Oc2ccc(Nc3ncnc4onc(-c5ccccc5)c34)cc2)cc1,105% (inactive)
6,Cc1ccc(N=NC2C(=O)N(c3ccc(Cl)cc3)N(c3ccc(Cl)cc3)C2=O)cc1,89.2% (inactive)
7,Nc1nc(Nc2cccc(F)c2)nc2ccccc12,65.7% (inactive)
8,O=C(Nc1ccc(Br)cc1F)c1cc(F)ccc1O,2.13% (active)
9,Nc1ccc(C2c3ccccc3Oc3ccccc32)cc1,91.8% (inactive)
10,COc1ccc(/C=C/C(=O)c2ccc3cc(OC)c(OC)cc3c2)cc1OC,36% (inactive)
11,CN(C)c1ccc(N=Cc2ccc(N3CCOCC3)cc2)cc1,87.3% (inactive)
12,CC(=O)c1ccc(NC(=O)Nc2ccc(S(=O)(=O)Nc3ccc(Cl)nn3)cc2)cc1,95.9% (inactive)
13,CCC(C)(C)C(=O)O[C@H]1C[C@@H](C)C=C2C=C[C@H](C)[C@H](CC[C@@H]3CC=CC(=O)O3)[C@H]21,108% (inactive)
14,COC(=O)[C@H]1CCCN1C(=O)[C@H]1CCCN1C(=O)[C@H](Cc1c[nH]c2ccccc12)NC(=S)Nc1cc(C(F)(F)F)cc(C(F)(F)F)c1,74.5% (inactive)
15,NCCOc1ncccc1/C=C1\c2ccccc2-c2ccc([N+](=O)[O-])cc21,-60.1% (active)
16,CC(C)C[C@H](C(=O)N[C@H](C(N)=O)C(C)C)N1CC=CCN(OCc2ccccc2)S1(=O)=O,99.3% [2.5 µM] (inactive)
17,COc1ccc(N)c(-c2cc3c(c4c2[nH]c2ccc(OC)cc24)CCCC3)c1,70.4% (inactive)
18,COc1ccc(-c2nc(-c3ccccn3)c(-c3ccccn3)n2CC(C)C)cc1OC1CCCC1,28.3% (inactive)
